A selection: hits, their analogues and other compounds. The true share with any hit is near 0.99%.
BLM inh-1 = inhibitors of human Bloom syndrome helicase BLM. recombinant BLM DNA unwinding, fluorescence dequenching. P54132. Potency, µM (series often up to 56.1 µM), without a hit: at the top dose activity change, negative = inhibition, usual class: inhibitors. 350,000 tested, 0.2% active;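 also: plate controls were vehicle for no effect and no enzyme for full effect; nearly all actives have a fitted effect of over 35% in size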
L3MBTL1 block = inhibitors of human L3MBTL1 | Q9Y468 | AlphaScreen L3MBTL1–H3K9me1 peptide binding | Potency, µM (series often up to 57.1 µM), without a hit: at the top dose activity, negative = inhibition, actives largely listed as inhibitors | 230,000 tested, 0.66% active; also: nearly all actives have a fitted effect of over 60% in size
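First, the protein-peptide complex forms for 30 min at room temperature (L3MBTL1 50 nM, biotinylated H3K9me1 peptide 75 nM). Next, compounds are pin-transferred and incubated 30 min. Finally, AlphaScreen beads are added and read after 30 min.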
FEN1 inhibitor = human FEN1 inhibition; P39748; Recombinant FEN1 flap cleavage, fluorescence, 15 min; Potency, µM (series often up to 114 µM), for inactives: at the top dose activity change, negative = inhibition, most hits filed as inhibitors; 390,000 tested, 0.35% active; AID 588795; also: nearly all actives have a fitted effect of over 65% in size
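FEN1 at 10 nM preincubated with compounds 15 min at room temperature, then flap DNA substrate added at 50 nM final. Signal read at 0 and 15 min; concentration-response fitted with four-parameter Hill equation.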
WRN helicase inh = blocks human WRN helicase. 360,000 tested, 0.46% active. WRN helicase unwinding, fluorescent forked duplex, kinetic. Q14191. AID 651768. Potency, µM (top dose mostly 114 µM), inactives show at the highest dose activity change, negative = inhibition, most hits filed as inhibitors; also: nearly all actives have a fitted effect of over 55% in size
Target sequence (Q14191 whole entry, looked up): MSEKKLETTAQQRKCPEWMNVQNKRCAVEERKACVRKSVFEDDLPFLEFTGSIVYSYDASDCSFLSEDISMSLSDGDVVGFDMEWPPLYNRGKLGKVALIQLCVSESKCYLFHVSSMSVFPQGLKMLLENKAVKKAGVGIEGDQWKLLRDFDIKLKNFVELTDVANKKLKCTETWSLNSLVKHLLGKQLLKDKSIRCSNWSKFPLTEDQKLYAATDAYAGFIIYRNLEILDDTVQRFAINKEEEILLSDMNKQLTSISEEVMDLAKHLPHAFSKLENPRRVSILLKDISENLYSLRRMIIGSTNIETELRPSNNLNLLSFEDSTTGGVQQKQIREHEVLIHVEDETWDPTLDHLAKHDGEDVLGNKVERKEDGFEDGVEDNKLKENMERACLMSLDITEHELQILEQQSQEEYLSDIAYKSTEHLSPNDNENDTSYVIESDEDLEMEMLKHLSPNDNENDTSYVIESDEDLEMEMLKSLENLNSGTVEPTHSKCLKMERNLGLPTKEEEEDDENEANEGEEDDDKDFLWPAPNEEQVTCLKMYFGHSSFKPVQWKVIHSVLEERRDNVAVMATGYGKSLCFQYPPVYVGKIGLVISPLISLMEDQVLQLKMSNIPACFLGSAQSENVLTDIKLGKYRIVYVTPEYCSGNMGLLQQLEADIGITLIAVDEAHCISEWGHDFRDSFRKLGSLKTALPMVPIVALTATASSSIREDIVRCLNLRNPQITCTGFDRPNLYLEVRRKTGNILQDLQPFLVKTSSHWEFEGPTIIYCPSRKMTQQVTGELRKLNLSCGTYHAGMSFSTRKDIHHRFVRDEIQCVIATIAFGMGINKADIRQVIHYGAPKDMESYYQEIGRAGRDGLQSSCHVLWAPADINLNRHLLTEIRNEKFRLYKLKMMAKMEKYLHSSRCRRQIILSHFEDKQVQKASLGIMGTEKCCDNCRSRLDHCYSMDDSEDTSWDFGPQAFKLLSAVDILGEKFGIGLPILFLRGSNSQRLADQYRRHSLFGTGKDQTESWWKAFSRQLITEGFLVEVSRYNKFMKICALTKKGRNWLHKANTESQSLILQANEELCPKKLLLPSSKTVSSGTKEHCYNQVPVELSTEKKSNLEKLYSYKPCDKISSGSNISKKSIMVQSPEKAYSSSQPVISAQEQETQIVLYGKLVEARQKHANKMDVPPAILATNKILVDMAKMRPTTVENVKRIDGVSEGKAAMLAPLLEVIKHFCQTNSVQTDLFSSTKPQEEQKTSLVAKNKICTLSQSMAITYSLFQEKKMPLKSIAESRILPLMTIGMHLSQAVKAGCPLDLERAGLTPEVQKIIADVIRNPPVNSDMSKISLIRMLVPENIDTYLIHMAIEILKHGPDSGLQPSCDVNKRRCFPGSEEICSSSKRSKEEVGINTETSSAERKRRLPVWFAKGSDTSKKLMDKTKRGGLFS
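Kinetic fluorescence helicase assay: unwinding of a quenched forked DNA duplex (100 nM final) with 2 mM ATP final raises red fluorescence (525/598 nm). Compounds sat 15 min at room temperature with 20 nM WRN beforehand.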
RECQ1 inh = RECQ1 (human) helicase inhibition; P46063; RECQ1 DNA unwinding, red fluorescence kinetic read; Potency, µM (series often up to 57.3 µM), for inactives: top-dose activity, negative = inhibition, most hits filed as inhibitors; 240,000 tested, 0.54% active;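 also: plate controls were vehicle for no effect and no enzyme for full effect; nearly all actives have a fitted effect of over 30% in size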
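50 nM RECQ1T1 preincubated 15 min with compound in Tris pH 8.0 buffer with MgCl2, DTT, Tween-20 and 2.5 ug/ml poly(dI-dC); started with 200 nM TAMRA/BHQ-2 forked duplex and 2 mM ATP. Unwinding read as fluorescence (525/598 nm), two reads 2 h apart.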
BLM inh-2 = confirmation of inhibitors of human Bloom syndrome helicase BLM | BLM DNA unwinding, fluorescence quenching, biochemical | 220 tested, 40% active | Potency, µM, inactives show max response, negative = inhibition, usual class: inhibitors | AID 2585 | shares compounds with BLM inh-1;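 also: strand separation dequenches TAMRA so unwinding raises red fluorescence; series mostly up to about 69 µM; nearly all actives have a fitted effect of over 45% in size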
* = called active by the depositor; i = inactive; ? = inconclusive; · = no result given; [ ] = dose if it differs, or a comment. Calls follow the shape of the dose curve; as a rule, active = well fitted curve in the direction sought with a large enough effect; inconclusive = small, poorly fitted or top-dose-only effect, or another doubt; inactive = no such curve, though single readings can be large; an effect the other way counts as inactive or inconclusive. Unless noted, % is scaled to controls: 0 for no effect and ±100 for the full control effect; potency is read from the fitted curve at half-maximal effect.

SMILES	BLM inh-1	L3MBTL1 block	FEN1 inhibitor	WRN helicase inh	RECQ1 inh	BLM inh-2
COc1ccc(N=c2scc(C)n2CCCN2CCCC2=O)cc1	1.3%	-17.8%	-3.9%	1.2%	-5.5%	·
COc1ccc(C(=O)C2CCCN(C(=O)CCc3scnc3C)C2)c(C)c1 (centres undefined)	28.2µM*	-23.3%	15.8%	3.5%	0.4%	2.4%
O=C(O)C1CSC(c2ccco2)N1 (centres undefined)	25.1µM*	43.9%	?	14.1µM*	31.6µM*	3.3%
COc1ccc2nc(N(Cc3cccnc3)C(=O)COc3ccccc3)sc2c1	-5.6%	·	-14.2%	·	·	·
O=[N+]([O-])c1ccc(Nc2nc(Cl)nc(NCCO)n2)cc1	0.2%	9.6%	2.3%	-7.6%	-0.5%	·
Nc1nn2c(C(F)(F)F)cc(=O)[nH]c2c1N=Nc1cccc(F)c1	-2.5%	-8.3%	-3.4%	4.3%	i	·
COc1cccc(C2/C(=C(\O)c3ccc4c(c3)OCCO4)C(=O)C(=O)N2CCN(C)C)c1 (centres undefined)	8.91µM*	6.6%	6.0%	-10.0%	i	-7.1%
COc1cccc(CN(C)C(=O)c2ccccc2SCC(=O)N2CCCC2)c1	·	8.7%	3.2%	-13.6%	·	·
Cc1cccc(Nc2nn3c(=O)c4cc5c(cc4nc3s2)OCO5)c1	11.2µM*	·	4.1%	·	·	10.2µM*
O=C(CCCN1C(=O)/C(=C/c2cccs2)SC1=S)Nc1cccnc1	-10.0%	-6.2%	1.3%	-18.0%	-19.7%	·
CN(C)[C@H]1C(=O)C(C(=O)NCN2CCCC2)=C(O)[C@]2(O)C(=O)C3=C(O)c4c(O)cccc4[C@](C)(O)[C@H]3C[C@H]12	14.1µM*	·	·	·	·	20.4µM*
CN(CC(=O)Nc1ccccc1N1CCOCC1)S(=O)(=O)c1ccc(Cl)cc1	-10.9%	·	13.9%	-3.3%	-9.9%	·
COc1ccccc1CNC(=O)/C=C/c1ccc(Br)o1	10µM*	·	4.8%	-14.8%	-8.5%	-11.0%
COc1cccc(=O)c2c(C)n(CC(=O)c3ccccc3)c(C)c12	25.1µM*	?	-13.9%	-13.0%	-17.6%	3.6%
COc1ccc2c(c1)nc(SCC(=O)c1ccc(Br)s1)n2C	-3.0%	-9.3%	6.7%	-7.3%	-3.1%	·
O=C(O)CCC(=O)NC(c1ccccc1)c1ccccc1	-1.8%	3.1%	-2.6%	-3.9%	i	·
COC(=O)c1c(NC(=O)CN2C(=O)NC3(CCC(C)CC3)C2=O)sc2c1CCC2 (centres undefined)	·	-3.2%	3.4%	-0.9%	·	·
CC(=O)NCc1ccc(C(=O)CN2C(=O)NC3(CCCCC3C)C2=O)s1 (centres undefined)	·	-12.3%	-2.4%	-15.3%	·	·
N#Cc1c2nc3ccccc3nc2n2cc(NC(=O)c3ccc(F)cc3)ccc12	12.6µM*	-45.5%	?	20µM*	-6.2%	7.25µM*
Cc1cc(=O)[nH]c2c(N=Nc3ccc(O)cc3)c(N)nn12	15.8µM*	0.8%	-31.6%	?	i	?
CCC(CNc1cc(OC)cc2cccnc12)NC1CCCCC1 (centres undefined)	8.91µM*	-24.5%	?	3.3%	?	7.7%
Cc1cc(NC(=O)/C=C/c2ccco2)ccc1NC(=O)c1ccccc1	-5.1%	-16.7%	0.9%	-15.3%	-7.0%	·
O=C(CSc1ccccn1)Nc1ccc2c(c1)C(=O)c1ccccc1C2=O	25.1µM*	-3.4%	?	39.8µM*	-0.9%	?
O=C(O)c1cccc(N2C(=O)c3ccc(C(=O)c4cccc([N+](=O)[O-])c4)cc3C2=O)c1	0.8%	·	-6.5%	-6.8%	-2.6%	·
CCn1c(C)cc(/C=C2\NC(=O)N(CC(=O)Nc3cccc(C)c3)C2=O)c1C	-6.2%	-7.3%	-8.3%	-5.1%	-22.9%	·
SMILES	BLM inh-1	L3MBTL1 block	FEN1 inhibitor	WRN helicase inh	RECQ1 inh	BLM inh-2
O=C1C(Cl)=C(NCCN2CCOCC2)C(=O)c2ncccc21	5.01µM*	·	·	·	?	5.76µM*
COc1ccc(-c2ccc(NS(=O)(=O)c3cccc(C)c3)cc2)nn1	-1.5%	·	14.6%	·	·	·
Cc1ccc(-c2nc(NC(=O)CSc3cc(C)c4ccccc4n3)ns2)cc1	6.31µM*	6.5%	?	-15.3%	17.9%	18.2µM*
CCCOC(=O)c1cc(NC(=O)/C=C/c2ccccc2)ccc1O	7.5%	?	·	·	7.9%	·
Nc1c(C(=O)NC2CC2)sc2nc3c(c(-c4ccco4)c12)CC/C3=C/c1ccco1	5.62µM*	0.891µM*	5.62µM*	50.1µM*	-11.9%	?
O=C(COC(=O)C(Cc1c[nH]c2ccccc12)NC(=O)c1ccc(Cl)cc1)c1ccc(Cl)cc1 (centres undefined)	-5.5%	·	-14.8%	·	·	·
O=C(CSc1nc(-c2ccco2)cc(C(F)(F)F)n1)NCCCn1ccnc1	5.4%	-3.6%	-9.6%	10.4%	i	·
Cc1ccc(-c2nn3c(C)nnc3s2)cc1NC(=O)c1ccc(-c2ccc(Cl)cc2Cl)o1	11.2µM*	7.2%	56.2µM*	?	i	7.25µM*
Cc1ccc(NC2=CC(=O)c3sc(C)nc3C2=O)cc1	7.94µM*	·	·	·	-2.6%	20.4µM*
COc1ccc(/C=C/c2cccc[n+]2C)c(O)c1	-14.5%	-0.9%	15.0%	13.9%	·	·
COc1ccc(C(=O)C2CCCN(C(=O)CCc3ccccn3)C2)c(C)c1 (centres undefined)	-4.6%	6.1%	1.8%	-1.2%	i	·
Cc1ccccc1Nc1cc2ccccc2c(=O)[nH]1	28.2µM*	-13.9%	-0.6%	?	-2.9%	?
COc1cccc(-c2cccc(-c3nc(C(=O)NCc4ccc5c(c4)OCO5)cc4c3[C@H](CCO)N(S(=O)C(C)(C)C)C4)c2)c1 (some centres undefined)	·	·	·	-11.4%	·	·
COc1ccc(S(=O)(=O)NCC(c2cccnc2)N2CCN(c3ccccc3OC)CC2)cc1C (centres undefined)	-3.8%	-6.8%	-12.5%	-5.1%	2.7%	·
CCn1ncc(Cl)c1C(=O)Nc1ccc2c(c1)CCC2	25.1µM*	·	·	·	·	18.2µM*
CN(Cc1ccccc1)C(=O)COC(=O)/C=C/c1ccco1	20µM*	·	-11.3%	-12.8%	-27.3%	-5.9%
O=C(/C=C/c1ccccc1Cl)Nc1ccc2c(c1)C(=O)NC2=O	31.6µM*	·	-28.3%	?	-23.4%	?
CC(C)(C)C1CCC(=NNC(=O)c2ccccc2-n2cccc2)CC1 (centres undefined)	-14.1%	-6.5%	8.2%	-2.2%	1.7%	·
CCn1ncc(Br)c1C(=O)Nc1ccc(C(=O)OC(C)C)cc1	3.55µM*	·	-5.7%	-5.8%	-12.1%	?
O=C(CSc1ccc(-c2ccco2)nn1)c1ccccc1	25.1µM*	?	0.9%	?	-5.4%	-6.1%
CC(C)c1ccc(C2c3[nH]c4ccccc4c3C[C@H]3C(=O)N(c4ccccc4C(=O)N4CCC[C@@H]4C(=O)O)C(=O)N23)cc1 (some centres undefined)	-1.0%	·	-4.0%	3.0%	·	·
COc1ccc(C(=O)Nc2nnc(SCc3cc(=O)c4cc(C)cc(C)c4[nH]3)s2)cc1	20µM*	·	14.0%	·	·	18.2µM*
CCOC(=O)c1sc2nc(CC(=O)OC)nc(NCc3ccco3)c2c1C	-16.4%	-12.8%	-11.6%	-22.5%	-28.1%	·
N#Cc1sc2nc(-c3ccccc3)cc(-c3ccco3)c2c1N	3.98µM*	?	?	35.5µM*	?	4.08µM*

Source: PubChem (National Center for Advancing Translational Sciences (NCATS))
